# Assay results as given in PubChem BioAssay (NCATS).
# Results filed as inconclusive are left out. A number with no mark means an inactive call. Activity calls are given as the source filed them. Unless noted, the call rests on the fitted dose curve.
# Test system: not listed separately
# Assay: qHTS for Inhibitors of the Functional Ribonucleoprotein Complex (vRNP) of Lymphocytic Choriomeningitis Arenaviruses (LCMV): Viability assay - alamar blue signal for LCMV Primary Screen (AID 1347085; calls by dose curve; tested in HEK293 reporter line; further: nearly all actives have a fitted effect of over 80% in size)
# Conditions: alamar blue viability counter-screen, LCMV vRNP screen cells; series mostly up to 57.5 µM; activity change, negative = lower viability: at the top concentration
# On the % scale 0 is the no-effect control and ±100 the full control effect.
SMILES,"activity change, negative = lower viability",Potency
CC=CC1=C(C(=O)O)N2C(=O)[C@H](NC(=O)[C@H](N)c3ccc(O)cc3)[C@@H]2SC1,3.32%,–
Cc1ccsc1/C=C/C1=NCCCN1C,9.18%,–
Cc1cn([C@@H]2O[C@H](CO)[C@@H](O)[C@H]2F)c(=O)[nH]c1=O,6.15%,–
O=c1cc(O)c(Cl)c[nH]1,–,inactive
O=C1c2ccccc2C(=O)c2c1ccc(O)c2O,-1.2%,–
CCCNC(C)C(=O)Nc1c(C)csc1C(=O)OC (stereo unspecified),0.841%,–
Cc1ccc(S(=O)(=O)NC(=O)NC2CCCCC2)cc1,14.3%,–
CCCNC(C)C(=O)Nc1ccccc1C (stereo unspecified),–,inactive
COc1cc(C(=O)NC2CCCNC2)cc(OC)c1OC (stereo unspecified),3.4%,–
Cc1cc(C(C#N)c2ccc(Cl)cc2)c(Cl)cc1NC(=O)c1cc(I)cc(I)c1O (stereo unspecified),16.6%,–
COC(=O)c1cc(Cl)c(NC(C)=O)cc1OC,7.04%,–
Cc1ccccc1C(=O)N1CC/C(=N\OS(=O)(=O)O)c2ccc(Cl)cc21,8.48%,–
O=C(CCCl)NCc1ccccc1,-0.295%,–
NC(=O)COCCN1CCN(C(c2ccccc2)c2ccc(Cl)cc2)CC1 (stereo unspecified),1.01%,–
COc1c2occc2c(OC)c2c(=O)cc(C)oc12,-4.01%,–
O=C(NCC(O)CO)c1c(I)c(C(=O)NCC(O)CO)c(I)c(N(CCO)C(=O)CO)c1I (stereo unspecified),0.566%,–
Cc1coc2ccccc2c1=O,-0.069%,–
Nc1ccc(S(N)(=O)=O)cc1,-2.77%,–
O=[N+]([O-])c1cncn1CCN1CCOCC1,1.97%,–

SMILES,"activity change, negative = lower viability",Potency
CC(=O)Nc1ccc(OC(=O)c2ccccc2OC(C)=O)cc1,3.23%,–
CCCCCCCCCCCCCCCCCC(=O)OCC(O)CO (stereo unspecified),-6.35%,–
NCc1ccc(S(N)(=O)=O)cc1,-6.5%,–
O=C(CS(=O)Cc1ccco1)NC/C=C\COc1cc(CN2CCCCC2)ccn1 (stereo unspecified),-4.1%,–
CCCCOCCOC(=O)c1cccnc1,3.15%,–
CCOC(=O)c1cnc2c(cnn2CC)c1NN=C(C)C,5.22%,–
CCCCCCCCCCCCCCCCO,–,inactive
CC(O)(P(=O)(O)O)P(=O)(O)O,2.72%,–
O=C(O)c1ccc(S(=O)(=O)N(Cl)Cl)cc1,-0.445%,–
CCOc1ccc(NC(=O)CC(C)O)cc1 (stereo unspecified),23.3%,–
NCC[C@H](O)C(=O)N[C@@H]1C[C@H](N)[C@@H](O[C@H]2O[C@H](CN)[C@@H](O)[C@H](O)[C@@H]2O)[C@H](O)[C@@H]1O[C@H]1O[C@H](CO)[C@@H](O)[C@H](N)[C@@H]1O,-4.65% [at 0.757 µM],–
CC(C)(C)CC(C)(C)c1ccc(O)c(-n2nc3ccccc3n2)c1,1.41%,–
Cc1cc(NS(=O)(=O)c2ccc(N)cc2)no1,1.63%,–
Cc1ccnc(NS(=O)(=O)c2ccc(N)cc2)n1,0.894%,–
O=C(O)Cc1ccc(OCCNC[C@H](O)c2ccccc2)cc1,-121%,–
CC(=O)OCC(=O)[C@@]1(O)[C@H](OC(C)=O)C[C@H]2[C@@H]3CCC4=CC(=O)C=C[C@]4(C)[C@@]3(F)[C@@H](O)C[C@@]21C,0.222%,–
Cc1cc(CC(=O)O)c(C)n1-c1ccc(Cl)cc1,11.5%,–
CN(CC1(C)CCCO1)S(=O)(=O)c1ccc(Cl)c(S(N)(=O)=O)c1 (stereo unspecified),-0.664%,–
O=C(O)CN(CCN(CC(=O)O)CC(=O)O)CCN(CC(=O)O)CC(=O)O,–,inactive

# Biological target: Nucleoprotein (Lymphocytic choriomeningitis virus (strain Armstrong)) (UniProt P09992)
# Sequence (P09992 whole entry, looked up): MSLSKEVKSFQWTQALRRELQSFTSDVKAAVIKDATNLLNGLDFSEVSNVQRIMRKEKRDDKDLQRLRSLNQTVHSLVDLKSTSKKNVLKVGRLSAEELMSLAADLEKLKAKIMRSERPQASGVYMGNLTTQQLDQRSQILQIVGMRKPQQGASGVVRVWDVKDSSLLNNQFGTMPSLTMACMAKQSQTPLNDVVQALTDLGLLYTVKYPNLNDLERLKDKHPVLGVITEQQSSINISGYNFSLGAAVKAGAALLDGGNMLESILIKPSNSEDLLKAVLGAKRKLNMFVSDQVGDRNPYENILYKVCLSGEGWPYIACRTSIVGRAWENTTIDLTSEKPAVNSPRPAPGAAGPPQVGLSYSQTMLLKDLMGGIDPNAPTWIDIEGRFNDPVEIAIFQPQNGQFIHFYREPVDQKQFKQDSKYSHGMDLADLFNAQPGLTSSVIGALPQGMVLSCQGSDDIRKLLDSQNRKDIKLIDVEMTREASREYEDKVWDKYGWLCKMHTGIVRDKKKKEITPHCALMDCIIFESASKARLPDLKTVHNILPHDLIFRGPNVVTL
# Assay: qHTS for Inhibitors of the Functional Ribonucleoprotein Complex (vRNP) of Lymphocytic Choriomeningitis Arenaviruses (LCMV): LCMV Primary Screen - GLuc reporter signal (AID 1347086); further: nearly all actives have a fitted effect of over 70% in size
# Conditions: LCMV minigenome vRNP cell assay, Gaussia luciferase reporter; series mostly up to 57.5 µM; activity change, negative = inhibition: at the top concentration
SMILES,"activity change, negative = inhibition",Potency
CC=CC1=C(C(=O)O)N2C(=O)[C@H](NC(=O)[C@H](N)c3ccc(O)cc3)[C@@H]2SC1,14.3%,–
Cc1ccsc1/C=C/C1=NCCCN1C,43%,–
Cc1cn([C@@H]2O[C@H](CO)[C@@H](O)[C@H]2F)c(=O)[nH]c1=O,94%,–
O=c1cc(O)c(Cl)c[nH]1,–,inactive
O=C1c2ccccc2C(=O)c2c1ccc(O)c2O,-11.8%,–
CCCNC(C)C(=O)Nc1c(C)csc1C(=O)OC (stereo unspecified),6.97%,–
Cc1ccc(S(=O)(=O)NC(=O)NC2CCCCC2)cc1,11.9%,–
CCCNC(C)C(=O)Nc1ccccc1C (stereo unspecified),–,inactive
COc1cc(C(=O)NC2CCCNC2)cc(OC)c1OC (stereo unspecified),18%,–
Cc1cc(C(C#N)c2ccc(Cl)cc2)c(Cl)cc1NC(=O)c1cc(I)cc(I)c1O (stereo unspecified),-0.397%,–
COC(=O)c1cc(Cl)c(NC(C)=O)cc1OC,25.3%,–
Cc1ccccc1C(=O)N1CC/C(=N\OS(=O)(=O)O)c2ccc(Cl)cc21,-2.05%,–
O=C(CCCl)NCc1ccccc1,17.2%,–
NC(=O)COCCN1CCN(C(c2ccccc2)c2ccc(Cl)cc2)CC1 (stereo unspecified),-4.63%,–
COc1c2occc2c(OC)c2c(=O)cc(C)oc12,-5.28%,–
O=C(NCC(O)CO)c1c(I)c(C(=O)NCC(O)CO)c(I)c(N(CCO)C(=O)CO)c1I (stereo unspecified),5.77%,–
Cc1coc2ccccc2c1=O,-0.592%,–
Nc1ccc(S(N)(=O)=O)cc1,0.452%,–
O=[N+]([O-])c1cncn1CCN1CCOCC1,16.4%,–

SMILES,"activity change, negative = inhibition",Potency
CC(=O)Nc1ccc(OC(=O)c2ccccc2OC(C)=O)cc1,0.728%,–
CCCCCCCCCCCCCCCCCC(=O)OCC(O)CO (stereo unspecified),-15.5%,–
NCc1ccc(S(N)(=O)=O)cc1,0.657%,–
O=C(CS(=O)Cc1ccco1)NC/C=C\COc1cc(CN2CCCCC2)ccn1 (stereo unspecified),2.06%,–
CCCCOCCOC(=O)c1cccnc1,13.2%,–
CCOC(=O)c1cnc2c(cnn2CC)c1NN=C(C)C,-6.68%,–
CCCCCCCCCCCCCCCCO,–,inactive
CC(O)(P(=O)(O)O)P(=O)(O)O,0.902%,–
O=C(O)c1ccc(S(=O)(=O)N(Cl)Cl)cc1,-3.51%,–
CCOc1ccc(NC(=O)CC(C)O)cc1 (stereo unspecified),31%,–
NCC[C@H](O)C(=O)N[C@@H]1C[C@H](N)[C@@H](O[C@H]2O[C@H](CN)[C@@H](O)[C@H](O)[C@@H]2O)[C@H](O)[C@@H]1O[C@H]1O[C@H](CO)[C@@H](O)[C@H](N)[C@@H]1O,19.2% [at 0.757 µM],–
CC(C)(C)CC(C)(C)c1ccc(O)c(-n2nc3ccccc3n2)c1,-0.193%,–
Cc1cc(NS(=O)(=O)c2ccc(N)cc2)no1,–,inactive
Cc1ccnc(NS(=O)(=O)c2ccc(N)cc2)n1,3.83%,–
O=C(O)Cc1ccc(OCCNC[C@H](O)c2ccccc2)cc1,-63.2%,–
CC(=O)OCC(=O)[C@@]1(O)[C@H](OC(C)=O)C[C@H]2[C@@H]3CCC4=CC(=O)C=C[C@]4(C)[C@@]3(F)[C@@H](O)C[C@@]21C,31.8%,–
Cc1cc(CC(=O)O)c(C)n1-c1ccc(Cl)cc1,0.613%,–
CN(CC1(C)CCCO1)S(=O)(=O)c1ccc(Cl)c(S(N)(=O)=O)c1 (stereo unspecified),7.65%,–
O=C(O)CN(CCN(CC(=O)O)CC(=O)O)CCN(CC(=O)O)CC(=O)O,–,inactive
